# Measurements from PubChem BioAssay (NCI).
# About 83,000 compounds went through this panel and 20% of them were active in at least one assay; those are over-represented in the sample as a whole.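 Plates (96-well) were seeded with cells, treated with compound at one concentration, and incubated for 48 hours before percent growth was determined.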 A number with no mark means an inactive call. Active and inactive are the calls of the source.
# Tested on: SN12C renal
# Assay: NCI-60 one-dose screen, 48 h (100 = growth as untreated, 0 = no growth, -100 = all killed)
# Settings: 10 µM
# Procedure: Growth inhibition of the SN12C human tumor cell line is measured as a screen for anti-cancer activity. Cells are grown in 96 well plates and exposed to the test compound for 48 hours. Compounds are tested at a single concentration, which is 10^-5 M for most compounds. The reported endpoint is percent growth (GI% or GIPRCNT), where numbers from 0 - 100% represent growth inhibition, and numbers from -100% - 0 represent cell death. For example, a value of 40 represents 60% growth inhibition. A value of 0 means no net growth occurred over the course of the experiment. A value of -40 indicates 40% of cells at the beginning of the experiment died by the end of the experiment. A value of -100 means all cells are dead at the end of the experiment.
# NCI-60 Human Tumor Cell Lines Screen was performed using the standard one-dose NCI protocol, which is described in more detail at https://dtp.cancer.gov/discovery_development/nci-60/default.htm.
# Compounds with GIPRCNT values below 10 were considered active. Activity score was based on GIPRCNT using the following formula: […]
# Score is 0 for GIPRCNT values of 100 or above, 50 for GIPRCNT values of 0, and 100 for GIPRCNT values of -100.
row,SMILES,growth
1,COc1cc(C2CC(c3ccc(Oc4ccc(Cl)cc4)cc3)=NN2c2nc(-c3ccc(Cl)cc3)c(C#N)c(N3CCOCC3)n2)cc(OC)c1OC (stereo not given),91.4%
2,COc1ccc(Cc2nn(CC(=O)N/N=C/c3ccc(Br)cc3)c(=O)c3c(C)noc23)cc1,12.4%
3,O=C(c1ccccc1)c1ccc2nc(-c3ccccc3Br)[nH]c2c1,-42.8% (active)
4,COc1cc(C2CC(c3ccccc3)=Nc3c(N)nc(N)nc3N2)ccc1Oc1nc(NCCO)nc(N2CCOCC2)n1 (stereo not given),94.8%
5,Cc1ccc2c(c1)C(=O)/C(=C/c1ccc([N+](=O)[O-])cc1)S2,93.4%
6,COc1ccc(C(=O)COc2ccc(NC(=O)Nc3ccccc3)cc2)cc1,91.1%
7,COc1ccc(Cc2nn(CC(=O)N/N=C/c3ccc([N+](=O)[O-])cc3)c(=O)c3c(C)noc23)cc1,39%
8,Cn1cc(-c2nnc(N)nc2-c2c[nH]c3ccccc23)c2cc(Br)cnc21,56.1%
9,COc1ccc(NCc2cn(-c3ccc(C(=O)O)cc3)nc2-c2ccc(F)cc2)cc1C(F)(F)F,32.2%
10,O=C(Nc1ccc(Oc2ncnc3scc(Nc4n[nH]c(=S)s4)c23)cc1)C1(C(=O)Nc2cccc(C(F)(F)F)c2)CC1,108%
11,COc1cc2oc(-c3cccc(C(=O)Nc4ccc(Cl)cc4)c3)cc(=O)c2c(OCCNC(=O)[C@@H](N)CO)c1OC,43.9%
12,O=[N+]([O-])c1cccc(-c2nnc3c(/C=C/c4ccccc4O)nc4ccccc4n23)c1,63.4%
13,COc1ccc2[nH]cc(-c3nc(N)nnc3-c3cn(C)c4ncc(Br)cc34)c2c1,17.8%
14,CCOC(=O)C1=C(N)N(c2ccc(C)cc2)C2=C(C(=O)CC(C)(C)C2)C1c1ccccc1Br (stereo not given),85.2%
15,COc1ccc(OC)c(-n2cc(C#N)c(N)c2C(=O)c2ccc(Cl)cc2Cl)c1,48.9%
16,COc1ccc(Cn2cc(C#N)c(N)c2C(C)=O)c(OC)c1,96.4%
17,O=C(Nc1ccc(OCc2ccc(Cl)cc2)cc1)Nc1ccc(Cl)c(C(F)(F)F)c1,18.2%
18,O=C(c1ccc(Cl)cc1)C(c1c[nH]c2ccccc12)c1c[nH]c2ccccc12,-59.7% (active)
19,COc1cccc(O)c1/C=C1\SCc2cc3c(OC)cccc3[o+]c21,101%
20,Cc1ccc(S(=O)(=O)N2CCN(S(=O)(=O)c3oc(-c4ccccc4)nc3C#N)CC2)cc1,76.8%

row,SMILES,growth
1,O=C(Nc1ccc(OCC(=O)c2ccc(Cl)cc2)cc1)Nc1ccc(Cl)c(C(F)(F)F)c1,58%
2,COc1ccc(C2OC[C@@]3(C)C4CC[C@]5(C)C(CC=C6C7CC(C)(C)CC[C@]7(C(=O)O)CC[C@]65C)[C@@]4(C)C[C@@H](O)[C@@H]3O2)cc1 (stereo not given in full),82%
3,O=C(c1ccc(F)cc1)C(c1c[nH]c2ccccc12)c1c[nH]c2ccccc12,42.6%
4,O=C(Nc1ccc(OCc2ccc(F)cc2)cc1)Nc1ccc(Cl)c(C(F)(F)F)c1,21.9%
5,O=C(CSc1nc2ccccc2c(=O)n1-c1ccc(Cl)cc1)Nc1ccc(-c2nc3ccc([N+](=O)[O-])cc3[nH]2)cc1,42.9%
6,O=C1NC2C=CC=CC2/C1=C1/SC(=S)N(C2CC(=O)N(c3ccc(Br)cc3)C2=O)C1=O (stereo not given),96%
7,CCOc1ccc(/C=N/NC(=O)Cn2nc(Cc3ccc(OC)cc3)c3onc(C)c3c2=O)cc1,-6.22% (active)
8,CC1(C)CC(=O)C2=C(C1)N(Cc1ccc(C(=O)O)cc1)C1=C(C(=O)CC(C)(C)C1)C2c1ccc(Cl)cc1,103%
9,CC(C)(C)c1cc(/C=C2\S/C(=N/c3ncn[nH]3)NC2=O)cc(C(C)(C)C)c1O,12.7%
10,O=C(CC(=O)Nc1ccc(Oc2ncnc3scc(Nc4n[nH]c(=S)s4)c23)cc1)Nc1ccc(Cl)cc1,88.1%
11,COc1ccc(C2c3sc4ccc(C)cc4c3Oc3nc[nH]c(=O)c32)cc1 (stereo not given),91.7%
12,COc1cc(-c2nc3ccc(C)cc3[nH]2)ccc1OCc1nnc(-c2ccccc2Br)o1,76.1%
13,CC1[C@H]2[C@H](C[C@H]3[C@@H]4CC=C5c6sc(Nc7cccc(Cl)n7)nc6CC[C@]5(C)[C@H]4CC[C@@]32C)O[C@]12CC[C@@H](C)CO2 (stereo not given in full),94.5%
14,COC(=O)CNC(=O)COc1c(OC)c(OC)cc2oc(-c3cccc(C(=O)Nc4ccc(Cl)cc4)c3)cc(=O)c12,41%
15,Nc1nnc(-c2c[nH]c3ncc(Br)cc23)c(-c2c[nH]c3ccc(Br)cc23)n1,46.9%
16,C#C[C@]1(O)CC[C@H]2[C@@H]3CC=C4c5sc(Nc6ccc(C(F)(F)F)cn6)nc5CC[C@]4(C)[C@H]3CC[C@@]21C,7.3% (active)
17,O=C(CN1CCN(c2ncnc3c2cnn3-c2ccccc2)CC1)Nc1ccc(Br)cc1,39.1%
18,Fc1ccc(/C=C/c2nc3ccccc3n3c(-c4ccc(Cl)cc4)nnc23)cc1,78.1%
19,Cc1ccc(COc2ccc(NC(=O)Nc3ccc(Cl)c(C(F)(F)F)c3)cc2)cc1,81.1%
20,Cn1cc(-c2cc3nc(-c4c[nH]c5ccccc45)cc(N)n3n2)c2cc(Cl)ccc21,-85.7% (active)
